± gives the standard deviation of the averaged measurements. The full ranking holds about 25,000 sequences; the median of “ln(normalized median fluorescence intensity)” is about 8.9, and the highest 2% start at about 10. This excerpt belongs to a sample that is enriched for the highest values.
System: PfAP2-LT AP2 domain (GST-tagged)
Test: gcPBM binding intensity (ln(normalized median fluorescence intensity)); higher = stronger DNA binding
Outline: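 The binding buffer was 1× PBS containing 1% milk, 0.2 mg/ml BSA, 0.5% salmon testes DNA and 0.03% Triton X-100. In it, GST-tagged P. falciparum DNA-binding domains expressed in E. coli were applied for 1 h to an Agilent 4 × 180k array of primer-extended double-stranded 36-bp intergenic genomic probes plus negative controls. Binding intensity, read with Alexa488 anti-GST antibody and a 488 nm scan, is the highest Masliner-normalised natural-log median intensity across replicate spots of either probe orientation.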

Sequence	gcPBM binding intensity (ln)
GGTATACTCAAGTATACACACATATATATATATATA [CACACA_site5746]	9.64 ± 0.49
GTGGAAAAAAATAATTGTACACAATAATAAATATAT [XGTACX_site2414]	8.87 ± 0.45
TGATAATAAGCATACACACACACACTAAAAAAAAAA [CACACA_site6478]	9.94 ± 0.38
TAACTTTGAAAAGATGGTACACAATAATATATATAT [XGTACX_site8667]	8.83 ± 0.35
GGAATAACCAGACACACACACACATATAAATATGTA [CACACA_site7632]	10.1 ± 0.41
ATATATATATATGTCTGTACATAAAAAATAATAAAT [XGTACX_site3122]	8.975 ± 0.064
ATGTTATATTTTTTTATACACACTGGAATATATAAA [CACACA_site215]	8.64 ± 0.34
TCTATACCTATTCTTACACACATATGTATTTATATA [CACACA_site4475]	9.28 ± 0.46
AATAAAAAGGAACACACACACACACCGATATATATA [CACACA_site5895]	10.08 ± 0.085
ACCTATTTCAAACACACACACACACCCACAAACATA [CACACA_site977]	10.1 ± 0.33
AAAATATATGAAAACAGTACATATAAAAATTAAAAA [XGTACX_site2594]	8.75 ± 0.64
ACACATACTAAAATGTTGTGAAATATGATAATGTGA [CACACA_negctrl_site851]	9.11 ± 0.47
AATACATATAAAAGTACACACACACCCATATATATA [CACACA_site8220]	9.97 ± 0.13
CATATACATCCACATACACACATACACCCATACACA [CACACA_site5038]	9.66 ± 0.28
AAAAAAAAAAGACACACACACACACGGACACATACA [CACACA_site7363]	10.3 ± 0.13
AAAAAAAAGAAAAAAACACACAATGGAAAAAATGTA [CACACA_site3675]	8.93 ± 0.59
TTAGAAACATTGAAAGCATGCAATATTACTTTATAC [TGCATGCA_site522]	8.82 ± 0.28
AATGTAGGTTTATTTACACACAAATATAGATATATA [CACACA_site6825]	8.96 ± 0.4
TATAAAAGGAAACACACACACATATATATATATATA [CACACA_site939]	10.2 ± 0.32
AAAAAAAAAAAAAAAACACACATATATATATATATA [CACACA_site2436]	10.095 ± 0.0071
TCTAACATATAATATTCACACACATATATATATTAT [CACACA_site8236]	9.21 ± 0.43
TAGATACAGAAACACACACACACATACATATATACA [CACACA_site3437]	9.97 ± 0.24

Sequence	gcPBM binding intensity (ln)
GCACAAATATATATATATATATATATATATATATAT [GTGCAC_negctrl_site661]	10.2 ± 0.12
TATATTTGGAAAACATGTACATATAACAATATGTAA [XGTACX_site324]	8.71 ± 0.34
TATATACACAAACACACACACACATACACCCACATA [CACACA_site8504]	10.2 ± 0.16
TAATACTTAATGAACACATGCACATATACATAGTAT [TGCATGCA_site496]	8.82 ± 0.47
TAAACAGACATATAAACACACATATAAACCGACATA [CACACA_site2478]	9.4 ± 0.48
AATTTTCTACAAATGTGTACTAAATAAAATATTACT [XGTACX_site7175]	8.63 ± 0.39
CGCACACGCAGACACACACACACATATAAATAAATA [CACACA_site7101]	9.74 ± 0.37
TTTGTTGACGGACACACACACATACAGATATATATA [CACACA_site5292]	9.4 ± 0.27
AACACAGATAAATTAACACACACACCCATATATATA [CACACA_site9310]	9.85 ± 0.23
AATATAAATAAAAACACACACAATGGTACCTATATA [CACACA_site7688]	9.3 ± 0.39
TATAAAAAATAAAATACACACACATATATATATATA [CACACA_site8365]	9.74 ± 0.28
TTTTATTTTTAAGGATGTACTCAATTGTTTATATAC [XGTACX_site3965]	8.85 ± 0.4
TACTATAACAGACATACACACAAAAAAAAAAAAAAA [CACACA_site538]	9.03 ± 0.47
TACATATACAGACACACACACACACCCCCACAAAAA [CACACA_site495]	10.45 ± 0.099
TGTATATATTTGTGCACACCAAAGTTTGATTTTATT [CACACA_site1860]	9.3 ± 0.42
ATAATTAGGGTGTATTTCATTTCATTTCATTTTATT [CACACA_negctrl_site1418]	9.04 ± 0.4
AAATTATGTGCCAATACACACACACCGATATATATA [CACACA_site8050]	9.92 ± 0.21
ATATATATATATATATGTACACACATCAATCATATT [XGTACX_site4005]	9.96 ± 0.33
AAAAATGAGAAACACACACACATATATATATATATA [CACACA_site2228]	9.94 ± 0.19
ACATATAAATTATATACACACAATAATATATATATA [CACACA_site1384]	9.01 ± 0.39
ATTATGTTTCTTTTTTTTTTTAAAGGATGTCTTTTT [CACACA_negctrl_site974]	8.62 ± 0.56
ATGGGACATATATATACACACATATATATATATATA [CACACA_site1202]	9.96 ± 0.24

Sequence	gcPBM binding intensity (ln)
CAATATAAAAAACACACGCACACAAAAAAAAAAAAA [CACACA_site3521]	9.46 ± 0.42
AAAGAAAAAAAAAAAAAAAAAAAAAAAATTATACAT [CACACA_negctrl_site7]	8.45 ± 0.64
GTTACACAAACAAACACACACACACGCACGCACAAA [CACACA_site7191]	10 ± 0.2
ATGTAGAGTAATAGTTGTACAAGGTGTATATCTCAT [XGTACX_site6370]	9.29 ± 0.57
ATTAATTATTTCAATGCATGTGAACACTATATATAA [TGCATGCA_site600]	8.84 ± 0.42
TAATAATACCCAAGCACACACACACCCATATATATA [CACACA_site4831]	10.1 ± 0.33
TACATACACAGACACACACACATATATATATATATA [CACACA_site3557]	10.1 ± 0.19
ATGTAGACTGAAACCACACACACATATATATATATA [CACACA_site606]	10.2 ± 0.2
TCTCATAGTAAACACACACACACACCCACATATATA [CACACA_site5034]	9.97 ± 0.071
AAGAGTTTGAAGTTTGCACACTACGTTAAAAATAAA [CACACA_site3939]	8.72 ± 0.59
CACCCATAGAAACACACACACGCATAAAAAAAAAAA [CACACA_site1513]	9.56 ± 0.37
TTATAAATTCAATGTACTACACAAAATGAATTTAAT [XGTACX_site6683]	8.53 ± 0.35
ATATTGGAATAAATTTGTACATATATATATTATTCA [XGTACX_site916]	8.7 ± 0.44
CGAACAAACAAATAAACACACAAAAAAAAATATATA [CACACA_site1825]	9.11 ± 0.5
AAAAAAAACGCACATACACACACACCCATATATATA [CACACA_site9118]	10.13 ± 0.028
ACACATATATATATATATATATATATATATATATAT [CACACA_negctrl_site1766]	9.935 ± 0.035
TAAATTTTTATTTGTAGTACTATATATATATATATA [XGTACX_site1026]	8.9 ± 0.12
TATATTATTAATTAGGGTACAAAAAAAAAATTTTTT [XGTACX_site7762]	8.3 ± 0.48
TTATTTATAATATATACACACTAACATTATTTATCC [CACACA_site4835]	8.8 ± 0.51
AATATAAGGATATATACACACATAAATACATACATA [CACACA_site7859]	9.25 ± 0.45
ATAATATAAATATGCACACAAATTATTACCCAAAAA [CACACA_site2524]	9.03 ± 0.41
TATATAAATAGACACACACACACATATAAATAAATA [CACACA_site7855]	10 ± 0.34

Sequence	gcPBM binding intensity (ln)
ACATTATATTTGGACTGTACTAATATATTGTTATAT [XGTACX_site5573]	8.91 ± 0.42
CATATATATAAATACACACACACACCCCTTATAATT [CACACA_site4064]	10.2 ± 0.15
AAAAAAAACAGACACACACACACATATACATACATA [CACACA_site2665]	10.3 ± 0.17
TATGAAGACACAAATACACACACTCAAAAAAAAAAA [CACACA_site2660]	9.41 ± 0.44
TCATAGTATAAACACACACACACACCCATATATATA [CACACA_site8512]	10.1 ± 0.31
TAAACAGACATATAAACACACATATAAACAGACATA [CACACA_site7214]	9.31 ± 0.41
CATACATACAAACACACACACACACCCATATATATA [CACACA_site2918]	10.1 ± 0.31
CGAAAAAATAAAAAAAAAATAAAATAAAATAAATAA [TGCATGCA_negctrl_site278]	8.56 ± 0.59
TAATAAAGTGAATAATGTACATTTTATTTATTATAT [XGTACX_site6614]	8.62 ± 0.45
TATTATTATTTTTTATGTACTAACGACAAAAATATT [XGTACX_site252]	8.48 ± 0.4
AATCCACAAAGACACACACACACATATATATATATA [CACACA_site1269]	10.2 ± 0.23
AAAAAAAAAAAAAAAACACACATACACCCAGACACA [CACACA_site5807]	9.71 ± 0.18
AAAAAAAAAAAAAAAACACACATAAAAATATAATAA [CACACA_site3855]	8.74 ± 0.63
ATATGTTCTACAAAAAAGATGTCGATTTATTTTCTT [CACACA_negctrl_site1179]	8.56 ± 0.49
CATACATAGAAACACACACACACACCCACCCACAAA [CACACA_site494]	10.19 ± 0.028
ACTATATTTCTATAATGTACAAAAATAAATCATATG [XGTACX_site3337]	8.64 ± 0.39
ATAAAGCACACCGACACACACATATATATATATATA [CACACA_site1047]	10.54 ± 0.099
AGAAAAAAAAAACACACACACACACCCTCAATATAA [CACACA_site39]	10.1 ± 0.11
CACAAAAATAGACACACACACATATAAATAAATATA [CACACA_site6598]	9.7 ± 0.38
AATGAACAGACGAGCACACACACACCCATATATATA [CACACA_site1018]	10.1 ± 0.16
ATATTTTGTTATGTAGATGTTGGTAGGAATTTTGGT [CACACA_negctrl_site1104]	8.83 ± 0.4
GGACACCTTCAAAACACACATACAAATAAATAGAAA [CACACA_site3305]	8.97 ± 0.54

Source: the supplement of paper PMC11417369
